Most compounds without a hit are left out; they make up all but 6.5% or so of the library.
FMDV antiviral: High Throughput Screening for Foot and Mouth Disease Virus Antivirals; 410,000 tested, 1.2% active; FMDV antiviral cell-based qHTS; AID 1159524, 2015; Potency, µM (highest dose often 57.9 µM), without a hit: at the highest dose activity change, negative = inhibition, actives largely listed as inhibitors; calls by dose curve; tested in HEK293T cells; also: read-out not given here; potency is read from the fitted curve at half-maximal effect; nearly all actives have a fitted effect of over 45% in size
MARV entry inh: qHTS for inhibitors of binding or entry into cells for Marburg Virus; Marburg virus pseudotyped entry inhibition, cell reporter; Potency, µM (highest dose often 37.8 µM), for inactives: at the highest dose activity change, negative = inhibition, usual class: inhibitors; 300,000 tested, 1.8% active; AID 540276, 2011; calls by dose curve; tested in HEK293 cells; also: potency is read from the fitted curve at half-maximal effect
HCMV antiviral: qHTS Assay for inhibitors of the human cytomegalovirus (HCMV) | HFF cells, HCMV-luciferase reporter, 72 h; stronger effect = lower value | activity change, negative = inhibition, % at 57.5 µM | 410,000 tested, 4.5% active; in the data active = activity change below about -60%; inconclusive = no clear call, values can overlap the other calls; inactive = above about -39%
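Screen run at 2 compound doses on HFFs infected with reporter HCMV, MOI 1 PFU/cell. Luciferase activity from cell lysates at 72 h post infection gave inhibition relative to buffer-only and Salinomycin wells.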
VACV Venus inh: qHTS for Stage-Specific Inhibitors of Vaccinia Orthopoxvirus: Venus Reporter Primary qHTS; Vaccinia virus Venus reporter expression, fluorescence; Potency, µM (series often up to 36.5 µM), without a hit: top-dose activity change, negative = inhibition, actives largely listed as inhibitors; AID 720580, 2013; 330,000 tested, 0.46% active; calls by dose curve; tested in A549 cells; also: potency is read from the fitted curve at half-maximal effect; nearly all actives have a fitted effect of over 30% in size
Vaccinia mCherry: qHTS for Stage-Specific Inhibitors of Vaccinia Orthopoxvirus: mCherry Reporter Primary qHTS; Vaccinia virus mCherry reporter infection, fluorescence; 310,000 tested, 0.63% active; Potency, µM (doses to about 36.5 µM), inactives show at the highest dose activity change, negative = inhibition, hits mostly inhibitors; AID 720579, 2013; calls by dose curve; tested in A549 cells; also: potency is read from the fitted curve at half-maximal effect; nearly all actives have a fitted effect of over 35% in size
LASV entry inh: qHTS for Inhibitors of binding or entry into cells for Lassa Virus | 300,000 tested, 1.2% active | Potency, µM (doses to about 37.9 µM), without a hit: top-dose activity change, negative = inhibition, actives largely listed as inhibitors | Lassa virus pseudotype entry inhibition, cell reporter; calls by dose curve; tested in HEK293 cells; also: potency is read from the fitted curve at half-maximal effect; nearly all actives have a fitted effect of over 50% in size
An asterisk follows results filed as active; i = inactive; ? = inconclusive; . = no result given; [ ] = remark or other dose. % is scaled to controls: 0 for no effect and ±100 for the full control effect.

SMILES	FMDV antiviral	MARV entry inh	HCMV antiviral	VACV Venus inh	Vaccinia mCherry	LASV entry inh
O=C(c1cc(-c2ccc(Cl)cc2)on1)N1CCOCC1	-41.1%	?	50.7	.	.	9.2µM*
COc1ccc(-c2noc(CCCC(=O)Nc3cccc(Cl)c3C)n2)cc1	?	?	-76.7*	-12.4%	-7.3%	?
COc1ccc(NC(=S)N2CCN(S(=O)(=O)c3ccc(OC)cc3)CC2)cc1	7.5%	23.3%[46.1 µM]	-13.0	-18.9%	-9.8%	-29.1%[46.1 µM]
CC(=O)c1ccc[n+](CC(=O)c2ccc(F)cc2)c1	.	.	.	-9.9%	i	.
CC(C)c1ccc(NC(=O)C2Cc3c(-c4ccccc4Oc4ccccc4)ccnc3O2)cc1 (configuration not stated)	-18.3%	.	-60.8*	15.8%	1.1%	.
Cc1ccc(N(CC(=O)Nc2cc(C)ccc2C)S(=O)(=O)c2c(C)noc2C)cc1	-26.9%	-14.0%[46.1 µM]	-16.9	7.8%	-9.3%	-6.1%[46.1 µM]
CSCCC(NC(=O)c1ccccc1)C(=O)N1CCN(C(c2ccccc2)c2ccccc2)CC1 (configuration not stated)	?	-28.0%	-18.7	?	?	14.1µM*
O=C(Nc1ccc(-n2cccn2)cc1)C1CCCCN1Cc1cccc2c1OCO2 (configuration not stated)	-16.3%	.	-68.4*	.	.	.
CN(C)c1nc2c(N)ncnc2n1[C@H]1O[C@@H](CO)[C@H](O)[C@@H]1O	5.4%	17.1%[46.1 µM]	-69.7*	-11.2%	i	-11.2%[46.1 µM]
Cc1ccc(C)c(Cn2c(=O)n(CCc3ccccc3)c(=O)c3c(C)c(C)sc32)c1	-4.1%	-4.8%[46.1 µM]	-3.3	6.8%	0.0%	-8.1%[46.1 µM]
COc1cc2c(cc1Nc1nc(Nc3ccsc3C(N)=O)c3cc[nH]c3n1)N(C(=O)CN(C)C)CCC2	.	.	.	.	.	0.0705µM*
COC(=O)c1c(C(=O)OC)c2c3ccccc3cc(C3CC3)n2c1C(=O)OC	.	12.2%[14.2 µM]	.	.	.	.
CCCCNC(=O)C(C)(C)n1cc(NC(=O)Cc2ccc(F)cc2)cn1	.	.	1.8	.	.	.
COc1cc(NC(=O)Cn2c(=O)oc3cc(S(=O)(=O)N4CCCCCC4)ccc32)cc(OC)c1	-26.9%	.	0.0	-25.5%	-29.7%	-23.9%[46.1 µM]
CN(C)c1ccc(/C=C/c2c(F)cnc3ccccc23)cc1	.	.	.	-14.1%	6.9%	.
Cn1ncc2c(Nc3ccc(Br)cc3)nc(Nc3ccc(Br)cc3)nc21	?	?	-35.4	?	?	-19.8%
CCCCN(CCCC)C(=S)N/N=C/c1c(C)[nH]n(-c2ccccc2)c1=O	-23.6%	?	-0.5	-19.8%	?	?
CCOc1ccc(CS[C@@H](CC(=O)O)C(=O)O)cc1	.	7.6%	.	.	.	.
CCOc1ccccc1Oc1cn[nH]c1-c1ccc(O)cc1O	?	?	-78.3*	-19.0%	?	?
CN(C)C(=O)c1ccc(-c2cc3c(Nc4ccc(OC(F)(F)F)cc4)nccc3n2C)cc1	.	.	-24.5	.	.	.
Cc1oc(-c2nc3ccccc3n2C)cc1C(=O)c1ccccc1	-62.4%	11.2µM*	16.4	-4.3%	-2.9%	2.82µM*
COc1cc(/C=C/C(=O)OC2CC3CCC2(C)C3(C)C)ccc1O (configuration not stated)	17.2%	.	-102.6*	-8.7%	-2.1%	.
CCC[C@H]1[C@@H](NS(=O)(=O)c2cccc(C)c2)CC[C@@]23CCCN2C(=O)CCC[C@@H]13	.	.	34.8	.	.	.
Cn1c(CS(=O)Cc2c(Cl)cccc2Cl)nnc1SCc1c(Cl)cccc1Cl (configuration not stated)	-3.9%	?	-12.5	.	.	-5.7%
C=CCn1cc(C(=O)NCCOC)c(=O)c2cc(S(=O)(=O)N(CC)CC)ccc21	52.0%	2.1%	-12.2	.	.	11.6µM*
SMILES	FMDV antiviral	MARV entry inh	HCMV antiviral	VACV Venus inh	Vaccinia mCherry	LASV entry inh
CCCN(CCC)C(=O)CSc1nc2n[nH]c(C)c2c(=N)n1-c1ccc(OC)cc1	22.4µM*	?	27.6	?	.	?
c1cnc2ccc(-c3ccc4ncccc4c3)cc2c1	-25.0%	?	13.4	-26.2%	-20.0%	4.47µM*
CC(C)Oc1ccc(CNC(=O)CCCn2c(=O)c3cccn3c3cccnc32)cc1	-1.1%	.	-67.7*	-11.6%	-16.8%	9.1%[46.1 µM]
Cc1ccc(NC(=O)CSc2n[nH]c(-c3ccccn3)n2)cc1	-0.1%	4.47µM*	-12.3	?	10µM*	?
C=C1C(=O)O[C@@H]2C[C@@H](C)[C@@H]3C=CC(=O)[C@@]3(C)[C@@H](OC(=O)CC(=O)O[C@H]3[C@@H]4C(=C)C(=O)O[C@@H]4C[C@@H](C)[C@@H]4C=CC(=O)[C@]43C)[C@H]12	?	.	-98.0*	2.51µM*	?	.
COc1ccccc1C(=O)Nc1ccc(C(=O)OCc2cc(=O)n3nc(C)sc3n2)cc1	15.8µM*	.	70.2	?	?	22.4%[46.1 µM]
O=c1c2cc(NC(=S)NCCCN3CCC(Cc4ccccc4)CC3)ccc2nc2n1CCCCC2	-20.8%	7.08µM*	-96.2*	?	-20.9%	?
C=CCN1C(=O)/C(=C\c2ccc(N3CCOCC3)o2)C(=O)NC1=S	-11.5%	-3.4%	-18.2	31.7%	i	-4.2%
C=CCn1cc(C(=O)NCCCOCC)c(=O)c2cc(S(=O)(=O)N(CC)CC)ccc21	7.3%	-3.9%	-16.5	.	.	6.51µM*
CCCC(C)NC(=O)COc1ccc(Sc2ccc(OCC(=O)NC(C)CCC)cc2)cc1 (configuration not stated)	?	?	-71.6*	-23.5%	?	?
COc1cccc(NC(=O)COC(=O)c2cc(S(=O)(=O)N3CCOCC3)ccc2C)c1	-8.6%	17.8µM*	21.9	-21.0%	i	-18.0%
CCOc1ccc(C(=O)c2cc([N+](=O)[O-])ccc2N2CCOCC2)cc1	?	?	-90.3*	?	?	?
C=CCn1cc(/C=N/Nc2nc3ccccc3[nH]2)c2ccccc21	-71.3%	?	58.3	?	-26.0%	4.47µM*
Cc1cccc(OCc2ccc(-c3nc(C#N)c(NCCN(C)C)o3)o2)c1	-12.5%	?	38.0	-25.3%	i	13.1%[46.1 µM]
Cc1ccc(Cn2nnc3c(=O)[nH]c(C4CCN(C(=O)Cc5ccccc5F)CC4)nc32)cc1	-18.0%	2.5%[46.1 µM]	-35.2	-13.1%	-2.6%	-12.2%[46.1 µM]
Cc1nc(-c2ccc(C)c(S(=O)(=O)N3CCC(C(=O)NCc4ccc(F)cc4)CC3)c2)no1	-21.9%	.	-22.8	-20.8%	-18.0%	?
COc1cccc2c1NC1(C)c3cc4c(cc3-n3nncc3CN1C2=O)OCO4 (configuration not stated)	.	.	-10.7	.	.	.
Cc1cccc(N/C(N)=N/c2nc(C)cc(C)n2)c1	-18.8%	?	29.3	-18.6%	?	-0.1%
Cc1ccc(-n2ncc3c(NCCC4=CCCCC4)ncnc32)cc1	23.0%	.	37.8	-8.3%	-12.7%	?
COC(=O)C1=CN(CC2CCCO2)C=C(C(=O)OC)C1c1ccccc1C(F)(F)F (configuration not stated)	-21.4%	7.1%[46.1 µM]	-20.9	-8.3%	i	-13.7%
Cc1nn(-c2ccccc2)c(C)c1NC(=O)COc1ccccc1C#N	-4.6%	.	-34.6	-6.3%	-4.7%	.
O=C(/C=C/c1ccc([N+](=O)[O-])s1)N1CCCCC1	4.0%	8.91µM*	?	14.1µM*	?	?
CCOC(=O)c1csc(NC(=O)c2ccc(OCC)cc2)n1	?	?	-60.8*	-26.3%	?	?

High-throughput results from PubChem.
